# Data reported in the supplement of paper PMC8728848.
# The entries come from a sample that favours the strongest signals as a whole.
# Legend:
# Assay in all cases: glycan array binding signal (z-score within array); higher = stronger binding
# Details in all cases: glycan notation: IUPAC condensed, linker removed
# [1] = test system: Gal(b1-4)GlcNAc(b1-6)[Gal(b1-3)]GalNAc
# Outline: (§1)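 Glycan array binding is given as a within-array Z-score, which can be read as non-binding when negative. The arrays, 3228 of them, came from the Consortium for Functional Glycomics database and were retained only where the protein sequence was available. Z-scores were averaged across arrays of the same protein sequence at different concentrations or buffers and across linkers.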
# [2] = test system: Gal(b1-4)GlcNAc(b1-6)GalNAc
# Outline: as §1
# [3] = test system: Gal3S(b1-3)GlcNAc
# Outline: as §1
# [4] = test system: Gal(b1-4)Glc
# Outline: as §1
# [5] = test system: Gal(b1-6)Gal
# Outline: as §1
# [6] = test system: Gal3S(b1-3)GalNAc
# Outline: as §1
# [7] = test system: Gal(b1-4)GlcNAc
# Outline: as §1
# [8] = test system: Gal3S(b1-4)GlcNAc6S
# Outline: as §1
# [9] = test system: Gal3S(b1-4)GlcNAc
# Outline: as §1
# [10] = test system: Gal3S(b1-3)[Fuc(a1-4)]GlcNAc
# Outline: as §1
# CHI3L1 (Homo sapiens), P36222, sequence (P36222 whole entry): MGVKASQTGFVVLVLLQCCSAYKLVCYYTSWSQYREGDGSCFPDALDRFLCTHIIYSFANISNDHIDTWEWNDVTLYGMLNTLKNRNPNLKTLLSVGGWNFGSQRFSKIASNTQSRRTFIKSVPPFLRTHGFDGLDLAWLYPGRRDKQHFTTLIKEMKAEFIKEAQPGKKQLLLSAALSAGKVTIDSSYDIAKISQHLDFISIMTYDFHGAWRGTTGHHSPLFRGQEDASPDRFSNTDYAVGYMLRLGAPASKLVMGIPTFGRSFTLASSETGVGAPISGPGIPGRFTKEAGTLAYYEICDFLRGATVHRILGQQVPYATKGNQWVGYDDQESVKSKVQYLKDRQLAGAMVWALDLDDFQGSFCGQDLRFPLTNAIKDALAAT
# SRLC (Mus musculus), Q8VIF6, sequence (Q8VIF6 other isoform, or with tags, fused parts or gaps): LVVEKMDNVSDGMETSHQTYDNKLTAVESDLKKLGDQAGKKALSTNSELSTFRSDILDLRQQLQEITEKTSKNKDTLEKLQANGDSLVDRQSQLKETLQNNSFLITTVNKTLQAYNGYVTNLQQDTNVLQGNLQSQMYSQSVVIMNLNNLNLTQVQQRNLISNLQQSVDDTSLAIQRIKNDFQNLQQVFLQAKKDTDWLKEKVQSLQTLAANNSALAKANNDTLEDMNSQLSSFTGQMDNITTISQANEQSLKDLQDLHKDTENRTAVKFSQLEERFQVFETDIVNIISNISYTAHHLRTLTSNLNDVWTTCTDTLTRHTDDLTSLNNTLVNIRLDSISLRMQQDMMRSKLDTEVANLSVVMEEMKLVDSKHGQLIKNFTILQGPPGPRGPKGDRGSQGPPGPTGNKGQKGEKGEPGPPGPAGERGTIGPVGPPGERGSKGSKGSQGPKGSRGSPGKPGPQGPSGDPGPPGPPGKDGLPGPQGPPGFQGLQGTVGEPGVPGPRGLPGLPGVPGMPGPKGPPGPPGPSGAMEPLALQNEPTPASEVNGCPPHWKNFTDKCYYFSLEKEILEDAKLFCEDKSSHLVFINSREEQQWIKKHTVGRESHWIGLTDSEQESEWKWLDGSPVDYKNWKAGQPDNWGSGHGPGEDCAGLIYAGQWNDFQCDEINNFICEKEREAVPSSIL
# wLAT-1A (Homo sapiens), Q01650, sequence (Q01650 whole entry): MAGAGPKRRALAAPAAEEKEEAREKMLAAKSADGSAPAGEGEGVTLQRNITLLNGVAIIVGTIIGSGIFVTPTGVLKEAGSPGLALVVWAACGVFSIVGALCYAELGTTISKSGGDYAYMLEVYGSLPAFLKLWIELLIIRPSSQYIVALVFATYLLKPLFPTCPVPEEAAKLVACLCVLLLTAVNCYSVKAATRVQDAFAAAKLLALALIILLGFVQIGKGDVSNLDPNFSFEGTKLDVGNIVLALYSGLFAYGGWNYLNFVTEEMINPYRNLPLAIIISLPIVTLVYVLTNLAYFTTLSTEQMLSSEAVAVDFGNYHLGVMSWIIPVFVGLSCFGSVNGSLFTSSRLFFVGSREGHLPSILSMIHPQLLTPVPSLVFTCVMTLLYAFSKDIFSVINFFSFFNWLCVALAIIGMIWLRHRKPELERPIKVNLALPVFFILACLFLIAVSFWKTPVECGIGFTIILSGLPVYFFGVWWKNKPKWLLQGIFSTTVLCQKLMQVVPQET
# Avaren (Actinomycete K97), sequence (chain, as listed by the source): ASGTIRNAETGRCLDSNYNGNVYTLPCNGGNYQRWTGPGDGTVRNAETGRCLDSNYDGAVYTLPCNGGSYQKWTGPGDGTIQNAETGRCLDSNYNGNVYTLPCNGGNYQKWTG
# PILRa (Mus musculus), Q2YSF3, sequence (Q2YSF3 entry or part of it): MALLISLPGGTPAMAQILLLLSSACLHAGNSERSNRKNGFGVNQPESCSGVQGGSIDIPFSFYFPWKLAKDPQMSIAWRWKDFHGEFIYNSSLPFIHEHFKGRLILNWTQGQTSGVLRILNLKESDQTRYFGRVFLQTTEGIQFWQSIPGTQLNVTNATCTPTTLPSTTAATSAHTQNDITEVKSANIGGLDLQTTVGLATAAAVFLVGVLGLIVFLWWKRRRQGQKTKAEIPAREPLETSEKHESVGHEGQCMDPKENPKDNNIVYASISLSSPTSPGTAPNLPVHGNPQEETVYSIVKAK
# C3b (Homo sapiens), P01024, sequence (P01024 23-667): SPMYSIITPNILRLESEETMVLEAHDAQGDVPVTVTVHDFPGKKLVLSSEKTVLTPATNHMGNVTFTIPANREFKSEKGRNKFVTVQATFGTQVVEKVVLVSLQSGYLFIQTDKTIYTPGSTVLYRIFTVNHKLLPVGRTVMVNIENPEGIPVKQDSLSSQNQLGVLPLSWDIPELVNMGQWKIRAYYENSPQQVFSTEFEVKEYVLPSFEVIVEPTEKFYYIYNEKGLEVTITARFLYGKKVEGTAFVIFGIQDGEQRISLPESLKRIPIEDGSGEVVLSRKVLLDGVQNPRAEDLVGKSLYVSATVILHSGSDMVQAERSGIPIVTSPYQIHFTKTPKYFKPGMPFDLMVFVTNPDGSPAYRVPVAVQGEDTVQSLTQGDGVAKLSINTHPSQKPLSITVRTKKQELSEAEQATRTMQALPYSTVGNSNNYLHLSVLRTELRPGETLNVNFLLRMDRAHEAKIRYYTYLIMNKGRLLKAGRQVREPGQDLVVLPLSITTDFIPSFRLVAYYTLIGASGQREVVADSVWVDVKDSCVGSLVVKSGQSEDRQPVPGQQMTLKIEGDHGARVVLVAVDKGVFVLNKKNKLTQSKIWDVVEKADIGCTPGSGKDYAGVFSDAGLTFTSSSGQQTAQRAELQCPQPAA
# Regenerating Gene IV (Homo sapiens), Q9BYZ8, sequence (Q9BYZ8 whole entry, looked up): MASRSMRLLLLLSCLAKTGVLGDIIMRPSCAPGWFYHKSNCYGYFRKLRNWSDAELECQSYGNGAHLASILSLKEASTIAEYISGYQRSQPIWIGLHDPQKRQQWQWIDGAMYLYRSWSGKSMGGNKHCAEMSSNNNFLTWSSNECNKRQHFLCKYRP
# 6RG (Lolium perenne), B9U140, sequence (B9U140 entry or part of it): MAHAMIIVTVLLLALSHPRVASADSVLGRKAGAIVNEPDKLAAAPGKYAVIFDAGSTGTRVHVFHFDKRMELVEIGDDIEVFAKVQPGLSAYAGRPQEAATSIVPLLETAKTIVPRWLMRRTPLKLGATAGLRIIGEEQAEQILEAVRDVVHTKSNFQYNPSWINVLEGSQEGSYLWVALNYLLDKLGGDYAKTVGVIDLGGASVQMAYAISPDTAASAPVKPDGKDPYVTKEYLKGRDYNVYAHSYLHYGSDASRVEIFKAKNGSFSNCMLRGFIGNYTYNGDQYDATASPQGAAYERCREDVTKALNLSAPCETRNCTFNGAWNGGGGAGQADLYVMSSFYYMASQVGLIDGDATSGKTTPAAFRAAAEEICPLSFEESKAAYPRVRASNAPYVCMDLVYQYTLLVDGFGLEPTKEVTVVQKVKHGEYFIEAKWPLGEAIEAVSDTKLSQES
# CHT (Homo sapiens), sequence (chain, as listed by the source): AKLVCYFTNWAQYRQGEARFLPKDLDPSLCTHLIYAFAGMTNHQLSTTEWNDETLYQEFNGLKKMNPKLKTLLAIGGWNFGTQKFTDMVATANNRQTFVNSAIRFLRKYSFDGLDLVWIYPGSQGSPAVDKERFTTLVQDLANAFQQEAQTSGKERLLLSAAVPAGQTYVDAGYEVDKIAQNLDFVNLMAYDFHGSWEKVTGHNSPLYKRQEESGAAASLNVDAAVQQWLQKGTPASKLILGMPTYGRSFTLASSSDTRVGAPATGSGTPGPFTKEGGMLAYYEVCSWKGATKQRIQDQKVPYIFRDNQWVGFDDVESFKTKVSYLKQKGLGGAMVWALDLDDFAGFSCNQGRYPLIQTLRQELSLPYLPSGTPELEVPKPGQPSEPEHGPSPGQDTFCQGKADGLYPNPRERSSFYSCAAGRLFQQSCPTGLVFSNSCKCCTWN
substance,measurement,setting,value
"Regenerating Gene IV (Homo sapiens), Q9BYZ8",glycan array binding signal (z-score),[1],0.244
"wLAT-1A (Homo sapiens), Q01650",glycan array binding signal (z-score),[2],0.12
"C3b (Homo sapiens), P01024",glycan array binding signal (z-score),[3],1.05
"Neurocan (Homo sapiens), O14594",glycan array binding signal (z-score),[4],-0.551
"Siglec-8 (Homo sapiens), Q9NYZ4",glycan array binding signal (z-score),[1],-0.099
same,glycan array binding signal (z-score),[5],-0.178
same,glycan array binding signal (z-score),[5]; mutation: R125K,-0.117
same,glycan array binding signal (z-score),[6],0.076
"CHI3L1 (Homo sapiens), P36222",glycan array binding signal (z-score),[7],-0.122
same,glycan array binding signal (z-score),[8],-0.093
same,glycan array binding signal (z-score),[9],0.706
Avaren (Actinomycete K97),glycan array binding signal (z-score),[6],-0.121
"SRLC (Mus musculus), Q8VIF6",glycan array binding signal (z-score),[2],-0.239
same,glycan array binding signal (z-score),[10],-0.081
MpAFP RI GFP (Marinomonas primoryensis),glycan array binding signal (z-score),[2],-0.359
same,glycan array binding signal (z-score),[5],-0.336
same,glycan array binding signal (z-score),[3],-0.429
"PILRa (Mus musculus), Q2YSF3",glycan array binding signal (z-score),[2],-0.218
"6RG (Lolium perenne), B9U140",glycan array binding signal (z-score),[8],0.775
CHT (Homo sapiens),glycan array binding signal (z-score),"[2]; mutation: D138V, E140I",-0.115
